From PubChem BioAssay (NCATS) come the findings set out here.

SMILES strings stand for the structures. Values joined by “and” are separate entries in the source; they are usually repeats but may differ in a detail not shown here. Equal entries are not always repeated. Inconclusive results are not listed. More than one record can exist for a structure, and the calls need not agree. Active and inactive are the calls of the source. Unless noted, the call rests on the fitted dose curve; in most records, active means well fitted curve in either direction with a large enough effect (not every such curve was filed as active); inconclusive means small, poorly fitted or top-dose-only effect, or another doubt; inactive means flat fitted curve, though single readings scatter.

A short description of experiment [1]: AP1 Signaling Pathway (AID 357). Further: on the % scale 0 is the no-effect control and ±100 the full control effect. The settings on record: ME-180 AP-1-bla reporter, EGF-induced, beta-lactamase ratio, 5 h. The gist of the method: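 Read-out was the 460nm/530nm emission ratio (excitation 405nm) after CCF4 loading for 2.5 hours at room temperature. Cells carried an AP-1-driven beta-lactamase reporter, were stimulated with EC50 EGF plus compound for 5 hours, and AC50 values came from titrations.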

Experiment [2] concerns the target Cytochrome P450 1A2 (Homo sapiens) (UniProt P05177). Kind of experiment: p450-cyp1a2 (AID 410; calls by dose curve; further: potency means the concentration at half of the fitted maximal effect;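 on activity change, negative = inhibition: -100% = full effect of reference inhibitor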). The settings on record: recombinant CYP1A2, luciferin-ME demethylation, luminescence; series mostly up to 57 µM. The gist of the method: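 Read-out is luminescence from luciferin produced by CYP1A2 demethylation of Luciferin-ME (100uM, at Km). Detection reagent stopped the 60 min NADPH-dependent reaction; signals were normalized to 57 uM furafylline.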

A short description of experiment [3]: NFAT Signaling Pathway (AID 444).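 Further: carbachol stimulus at about its EC50 of 1 µM final; on the % scale 0 is the no-effect control and ±100 the full control effect.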 Particulars: Jurkat NFAT-bla M1, carbachol, beta-lactamase ratio, 5 h; at 38 µM (top of the series) unless noted. The method, boiled down:
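Jurkat cells with NFAT-driven β-lactamase reporter and co-expressed M1 receptor, stimulated with carbachol (final 1 uM, ~EC50), compound titration, 5 h at 37 °C. CCF4 loaded 1 h at RT; 460/530 nm ratio gave %activity and AC50.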

Experiment [4] is described as follows: Stat Signaling Pathway (AID 446).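 Further: ME-180 cervical cancer cells given 40 pM IL-6 alongside compound; SIE-controlled beta-lactamase reporter measured as 460/530 nm FRET emission ratio; on the % scale 0 is the no-effect control and ±100 the full control effect.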 The settings on record: ME-180 (cervical carcinoma) SIE beta-lactamase reporter, IL-6 stimulated, 5 h. The method, boiled down: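 Overnight-plated ME-180 cells bearing a STAT Inducible Element beta-lactamase reporter; 5 h co-exposure to compound and 40 pM IL-6; values normalized to 300 pM IL-6 and 125 nM JAK inhibitor controls.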
Experiment [5] has as its target Glucocorticoid receptor (Homo sapiens) (UniProt P04150). Kind of experiment: GR-GFP Redistribution (AID 450;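 active means compounds whose dose series gives a full or clear partial fitted curve of increased nuclear translocation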; further: potency means the concentration at half of the fitted maximal effect). Particulars: U2OS GR-GFP nuclear translocation, laser cytometry, 2 h.
Experiment [6] shares this target. Kind of experiment: GR-EFC Redistribution (AID 451; calls by dose curve; further: potency means the concentration at half of the fitted maximal effect). Particulars: CHO-K1 GR-EFC translocation, beta-gal luminescence, 2 h. The method, boiled down: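 CHO-K1 cells expressing nuclear EA and GR-ED fragments of b-gal; compounds titrated up to 46 uM final, 2 h at 37 C. GR nuclear translocation read as complemented b-gal luminescence after 1 h RT detection.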
For experiment [7], the target named is Mitogen-activated protein kinase 10 (Mus musculus) (UniProt Q61831). Kind of experiment: JNK3 AlphaScreen Assay (AID 530).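 Further: kinase came from lysate of stimulated human HepG2 cells; signal reports phosphorylation of biotinylated GST-cJun 1-79 at Ser73 with 10 µM ATP; on the % scale 0 is the no-effect control and ±100 the full control effect.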 The settings on record: JNK3 lysate, c-Jun phosphorylation; series mostly up to 57.1 µM. The method, boiled down:
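HepG2 lysate (IL-1b/TNFa pre-activated) + biotin-GST-cJun 1-79 + anti-pSer73 cJun; cpd titration, 15 min RT; ATP 10 uM start; Tris pH 7.6, MgCl2, DTT, vanadate; beads in EDTA buffer; AlphaScreen.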

Experiment [8] can be described thus: Cell Viability - Jurkat (AID 426;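 active means dose-dependent loss of cell ATP signal giving a full or clear fitted curve, ranked by lower potency value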; further: potency means the concentration at half of the fitted maximal effect). The settings on record: qHTS. The method, boiled down:
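Cytotoxicity was scored as loss of cellular ATP, measured by luciferase-based luminescence, in Jurkat clone E6-1 cells after 40 h compound treatment; tamoxifen and doxorubicin served as positive controls.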
Background: In qHTS, concentration-response curves come from the screen itself.

Experiment [9] is described as follows: Cell Viability - Hek293 (AID 427;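 active means compounds whose dose-response curve shows a full or clear partial loss of cell viability, called from curve shape rather than a numeric limit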;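 further: potency means the concentration at half of the fitted maximal effect; cells exposed to compound for 40 hours at 37 °C before reading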). Particulars: qHTS. The method, boiled down: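 AC50 values derive from Hill-modelled concentration-response of ATP-based luminescence, normalized between DMSO-only and 100 uM tamoxifen controls. Cells were exposed in complete culture medium for 40 hr at 37 °C before detection.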
Experiment [10] in a line: Cell Viability - HepG2 (AID 433; calls by dose curve;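 further: potency means the concentration at half of the fitted maximal effect; potency for ATP loss meaning cytotoxicity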). The settings on record: qHTS. The gist of the method: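 HepG2 hepatocellular carcinoma cells (1500/well) were treated with compounds for 40 h at 37 °C in complete medium; intracellular ATP was read by CellTiter-Glo luminescence. Data were normalized to DMSO and 100 uM tamoxifen, and AC50 came from Hill fits.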
The nature of experiment [11]: Cell Viability - MRC5 (AID 434; calls by dose curve;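 further: potency means the concentration at half of the fitted maximal effect; potency reflects cytotoxicity seen as loss of intracellular ATP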). Particulars: MRC5 lung fibroblast viability, qHTS. The gist of the method: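 ATP luminescence read-out (CellTiter-Glo, 20 min RT) after 40 hr, 37 °C compound exposure of 1500 MRC5 cells/well. Data normalized to DMSO (basal) and 100 uM tamoxifen (100% inhibition); AC50 from standard Hill equation.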
Experiment [12] can be described thus: Cell Viability - SK-N-SH (AID 435; calls by dose curve;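 further: potency means the concentration at half of the fitted maximal effect; compound exposure lasted 40 h at 37 °C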). Particulars: SK-N-SH neuroblastoma cell viability qHTS. The gist of the method: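 SK-N-SH human neuroblastoma cells (1500/well) were exposed to compounds in complete medium for 40 h at 37 °C, and intracellular ATP was then measured by CellTiter-Glo luminescence. AC50 was taken from Hill fits, normalized to DMSO and 100 uM tamoxifen.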

Experiment [13] can be described thus: Cell Viability - H-4-II-E (AID 543; active means well fitted cell-killing curve with a large enough effect; further: potency means the concentration at half of the fitted maximal effect; nearly all actives have a fitted effect of over 35% in size). Particulars: H-4-II-E rat hepatoma viability; series mostly up to 92.2 µM. The gist of the method:
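AC50 from Hill-modelled qHTS concentration-response curves. H-4-II-E rat hepatoma cells in complete medium, 40 hr exposure at 37 °C, viability by CellTiter-Glo ATP luminescence.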

Experiment [14] in a line: Cell Viability - SH-SY5Y (AID 544; active means well fitted cell-killing curve with a large enough effect; further: potency means the concentration at half of the fitted maximal effect; nearly all actives have a fitted effect of over 55% in size). The settings on record: SH-SY5Y neuroblastoma cell viability; viability change, negative = cytotoxic: at 92.2 µM (top of the series). The method, boiled down: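 Quantitative HTS in SH-SY5Y neuroblastoma cells, 40 hr treatment at 37 °C, ATP content by luciferase luminescence; AC50 from Hill fits.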

Glucocorticoid receptor (Homo sapiens), sequence (P04150 whole entry, looked up, the tested form may be a part): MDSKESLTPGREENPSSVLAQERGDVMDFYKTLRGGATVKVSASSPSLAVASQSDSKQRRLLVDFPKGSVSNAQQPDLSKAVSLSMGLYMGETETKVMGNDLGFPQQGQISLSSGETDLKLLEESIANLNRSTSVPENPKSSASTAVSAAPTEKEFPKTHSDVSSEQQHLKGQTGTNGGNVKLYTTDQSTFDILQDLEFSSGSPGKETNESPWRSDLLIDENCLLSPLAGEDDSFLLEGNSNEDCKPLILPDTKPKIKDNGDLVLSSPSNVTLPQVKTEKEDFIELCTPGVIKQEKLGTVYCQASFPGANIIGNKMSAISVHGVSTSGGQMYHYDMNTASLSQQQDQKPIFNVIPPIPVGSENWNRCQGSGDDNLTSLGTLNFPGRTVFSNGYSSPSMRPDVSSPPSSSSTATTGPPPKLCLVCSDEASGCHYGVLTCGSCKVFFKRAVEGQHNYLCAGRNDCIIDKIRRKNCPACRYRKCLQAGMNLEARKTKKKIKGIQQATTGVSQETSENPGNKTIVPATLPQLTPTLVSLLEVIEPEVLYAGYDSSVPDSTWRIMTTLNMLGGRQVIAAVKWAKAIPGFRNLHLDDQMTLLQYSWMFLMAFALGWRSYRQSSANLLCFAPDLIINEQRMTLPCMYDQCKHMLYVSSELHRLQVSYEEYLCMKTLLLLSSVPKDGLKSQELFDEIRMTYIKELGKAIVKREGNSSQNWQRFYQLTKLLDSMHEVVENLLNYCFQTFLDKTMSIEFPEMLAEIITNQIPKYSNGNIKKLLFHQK
Cytochrome P450 1A2 (Homo sapiens), sequence (P05177 whole entry, looked up): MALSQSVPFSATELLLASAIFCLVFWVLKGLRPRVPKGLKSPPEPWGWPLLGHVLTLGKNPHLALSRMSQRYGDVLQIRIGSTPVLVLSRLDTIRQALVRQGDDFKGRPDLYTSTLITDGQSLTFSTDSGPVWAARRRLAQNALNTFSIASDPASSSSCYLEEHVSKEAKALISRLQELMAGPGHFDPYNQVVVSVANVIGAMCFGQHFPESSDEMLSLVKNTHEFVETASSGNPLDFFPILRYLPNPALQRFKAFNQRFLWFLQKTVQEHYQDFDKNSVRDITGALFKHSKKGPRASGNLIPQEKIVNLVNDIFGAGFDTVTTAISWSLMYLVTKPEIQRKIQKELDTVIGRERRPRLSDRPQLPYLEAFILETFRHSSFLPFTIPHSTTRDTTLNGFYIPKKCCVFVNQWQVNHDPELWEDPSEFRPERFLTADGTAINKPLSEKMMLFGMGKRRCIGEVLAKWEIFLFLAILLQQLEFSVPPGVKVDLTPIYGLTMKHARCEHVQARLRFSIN

Consider `O=C(Nc1cccc(C(=O)Nc2ccc(S(=O)(=O)O)c3cc(S(=O)(=O)O)cc(S(=O)(=O)O)c23)c1)Nc1cccc(C(=O)Nc2ccc(S(=O)(=O)O)c3cc(S(=O)(=O)O)cc(S(=O)(=O)O)c23)c1`, for which the activity change, negative = inhibition in experiment [1] (at 38 µM (top of the series)) was -2.72% (inactive); in [3], 4.75% (inactive). The Potency result in [2] is “inactive”. Moreover, the activity, negative = inhibition in [4] (at 38 µM (top of the series)) is -0.505% (inactive). In addition, the Potency in experiment [5] was > 46 µM (inactive).

With `Clc1ccc(N2CCN(Cc3c[nH]c4ncccc34)CC2)cc1`, the figures for the activity change, negative = inhibition in experiment [1] (at 38 µM (top of the series)) and in experiment [3] were -4.78% (inactive) and -18.8% (inactive), respectively. Besides, the Potency entry is “inactive and 15.8 µM (active)” in [2]; > 46 µM (inactive) in experiment [5]; > 46 µM (inactive) in experiment [6]. Moreover, the activity, negative = inhibition in experiment [4] (at 38 µM (top of the series)) is -44.5% (inactive).

In the case of `O=c1[nH]c2cc([N+](=O)[O-])c([N+](=O)[O-])cc2[nH]c1=O`, the activity change, negative = inhibition in experiment [1] (at 38 µM (top of the series)) was -3.93% (inactive); in experiment [3], 4.52% (inactive). Moreover, the Potency entry in experiment [2] and in experiment [7] was “inactive” each time. The activity, negative = inhibition in experiment [4] (at 38 µM (top of the series)) was 21% (inactive). The Potency in [5] and in [6] was > 46 µM (inactive) throughout.

`COC(=O)c1c(C)[nH]c(C)c1C(=O)c1ccccc1Cc1ccccc1`: the activity change, negative = inhibition in experiment [1] (at 38 µM (top of the series)) was -27.5% (inactive); in experiment [3], 4.44% (inactive). The Potency in experiment [2] is 1.26 µM (active) and 251 nM (active); in [5], > 46 µM (inactive). In addition, the activity, negative = inhibition in [4] (at 38 µM (top of the series)) was -23% (inactive). In addition, the Potency result in experiment [7] was “inactive”.

As to `CC(=O)SCC[N+](C)(C)C`, the activity change, negative = inhibition in experiment [1] (at 38 µM (top of the series)) is 9.91% (inactive); in experiment [3], 9.71% (inactive). Also, the Potency result in experiment [2] and in experiment [7] was “inactive” throughout. For the same compound, in experiment [4] (at 38 µM (top of the series)), the activity, negative = inhibition is 1.77% (inactive). Besides, the Potency in experiment [5] and in experiment [6] was > 46 µM (inactive) throughout.

As for `NCCCS(=O)(=O)O`, in experiment [1] (at 38 µM (top of the series)), the activity change, negative = inhibition was -1.95% (inactive). Moreover, the Potency result in [2] and in [7] was “inactive” each time. In addition, in experiment [4] (at 38 µM (top of the series)), the activity, negative = inhibition was -2.17% (inactive). Moreover, the Potency in experiment [5] is > 46 µM (inactive).

For `CN1[C@@H](CC(=O)c2ccccc2)CCC[C@H]1C[C@H](O)c1ccccc1`, the activity change, negative = inhibition in experiment [1] (at 17.2 µM (top of the series)) was 1.25% (inactive). Further, in experiment [4] (at 17.2 µM (top of the series)), the activity, negative = inhibition was 5.71% (inactive).

With `NC(N)=NC(=O)c1nc(Cl)c(N2CCCCCC2)nc1N`, the activity change, negative = inhibition in experiment [1] (at 38 µM (top of the series)) is 21.5% (inactive). The Potency in experiment [2] was 1 µM (active); in experiment [5] it was > 46 µM (inactive). Moreover, the activity, negative = inhibition in experiment [4] (at 38 µM (top of the series)) was 1% (inactive). Moreover, the Potency entry in experiment [7] is “inactive”.

Consider `Fc1ccc(C(OCCCc2cnc[nH]2)c2ccc(F)cc2)cc1`, for which the activity change, negative = inhibition in experiment [1] (at 38 µM (top of the series)) was 26.5% (inactive). The figures for the Potency in experiment [2], in experiment [5] and in experiment [6] were 0.1 µM (active), > 46 µM (inactive) and > 46 µM (inactive), respectively. The activity, negative = inhibition in experiment [4] (at 38 µM (top of the series)) was 27.8% (inactive). Moreover, in experiment [7], the Potency entry is “inactive”.

Regarding `COc1cc(/C=C/C(=O)CC(=O)/C=C/c2ccc(O)c(OC)c2)ccc1O`, the activity change, negative = inhibition in experiment [1] (at 17.2 µM (top of the series)) was 22.5% (inactive). The Potency in experiment [8] is 28.2 µM (active); in [9] it was 42.7 µM (active); in [10], > 92 µM (inactive); in experiment [11], 45.2 µM (active); in experiment [12], 22.9 µM (active); in [5], > 20.6 µM (inactive). For the same compound, the Potency in [13] and in experiment [14] was 31.6 µM (active) in each case. Moreover, in experiment [4] (at 17.2 µM (top of the series)), the activity, negative = inhibition is -22.7% (inactive). Further, the Potency result in experiment [7] is “inactive”.
